Experimental data published in PubChem BioAssay.
The source made the active and inactive calls.

Key:
[1] = binders of probe aFSTL3 on microarray, primary screen, stem cell growth factor project, biochemical, small-molecule microarray, fluorescence 635/667 (AID 1064); conditions: higher = more signal;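 also: measures binding of the biotinylated anti-FSTL3 antibody to printed compounds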
[2] = binders from COS7 lysate, DM2A8 probe, primary screen, torsin A project, cell lysate, small-molecule microarray, fluorescence 635/667 (AID 1065); conditions: higher = more signal, COS7 lysate expressing mutant human TOR1A
[3] = binders of probe aFGF2 on microarray, primary screen, stem cell growth factor project, biochemical, small-molecule microarray, fluorescence 635/667 (AID 1067); conditions: higher = more signal;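 also: measures binding of biotinylated aFGF2 protein to printed compounds on slides; z-score merges feature fluorescence and signal-to-noise across triplicate slides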
[4] = binders of probe aFGF10 on microarray, primary screen, stem cell growth factor project, biochemical, small-molecule microarray, fluorescence 635/667 (AID 1071); conditions: higher = more signal;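 also: score merges 667 nm spot intensity and signal to noise from triplicate slides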
[5] = target: Neurogenic locus notch homolog protein 2 (Homo sapiens) (UniProt Q04721); experiment: Notch2 binders on small-molecule microarrays, primary screen, biochemical, small-molecule microarray, 635 nm fluorescence, stem cell growth factors (AID 1073); conditions: Notch2 binding, higher = more signal
[6] = target: Pro-neuregulin-1, membrane-bound isoform (Homo sapiens) (UniProt Q02297); experiment: NRG1 binders on small-molecule microarrays, primary screen, psychiatric disease protein project, biochemical, small-molecule microarray, fluorescence 635/667 (AID 1075); conditions: NRG1 binding, 635 nm fluorescence, higher = more signal;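 also: score combines 667 nm spot fluorescence with signal to noise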
[7] = test system: Neuregulin-1 EGF-like domain; experiment: binders of neuregulin-1 EGF-like domain, primary screen, biochemical, small-molecule microarray, 635 nm fluorescence (AID 1081); conditions: small-molecule microarray binding, higher = more signal;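 also: binding of the protein to compounds printed on small-molecule microarray slides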
[8] = FRG1 promoter luciferase signal modulators, primary screen, FRG1 inhibition for FSHD, cell-based, C2C12 myotubes, firefly/Renilla luciferase, luminescence (AID 1084); conditions: higher = more signal, called active from +8 up or from −8 down
[9] = binders of probe aFST on microarray, primary screen, stem cell growth factor project, biochemical, small-molecule microarray, fluorescence 635/667 (AID 1086); conditions: higher = more signal;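 also: score merges 667 nm fluorescence with signal-to-noise of each printed compound spot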
[10] = binders of probe aHhip on microarray, primary screen, stem cell growth factor project, biochemical, small-molecule microarray, fluorescence 635/667 (AID 1087); conditions: higher = more signal;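 also: score merges spot fluorescence at 667nm with spot signal to noise ratio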

Chain of Neurogenic locus notch homolog protein 2 (Homo sapiens) (Q04721 whole entry, looked up, canonical isoform): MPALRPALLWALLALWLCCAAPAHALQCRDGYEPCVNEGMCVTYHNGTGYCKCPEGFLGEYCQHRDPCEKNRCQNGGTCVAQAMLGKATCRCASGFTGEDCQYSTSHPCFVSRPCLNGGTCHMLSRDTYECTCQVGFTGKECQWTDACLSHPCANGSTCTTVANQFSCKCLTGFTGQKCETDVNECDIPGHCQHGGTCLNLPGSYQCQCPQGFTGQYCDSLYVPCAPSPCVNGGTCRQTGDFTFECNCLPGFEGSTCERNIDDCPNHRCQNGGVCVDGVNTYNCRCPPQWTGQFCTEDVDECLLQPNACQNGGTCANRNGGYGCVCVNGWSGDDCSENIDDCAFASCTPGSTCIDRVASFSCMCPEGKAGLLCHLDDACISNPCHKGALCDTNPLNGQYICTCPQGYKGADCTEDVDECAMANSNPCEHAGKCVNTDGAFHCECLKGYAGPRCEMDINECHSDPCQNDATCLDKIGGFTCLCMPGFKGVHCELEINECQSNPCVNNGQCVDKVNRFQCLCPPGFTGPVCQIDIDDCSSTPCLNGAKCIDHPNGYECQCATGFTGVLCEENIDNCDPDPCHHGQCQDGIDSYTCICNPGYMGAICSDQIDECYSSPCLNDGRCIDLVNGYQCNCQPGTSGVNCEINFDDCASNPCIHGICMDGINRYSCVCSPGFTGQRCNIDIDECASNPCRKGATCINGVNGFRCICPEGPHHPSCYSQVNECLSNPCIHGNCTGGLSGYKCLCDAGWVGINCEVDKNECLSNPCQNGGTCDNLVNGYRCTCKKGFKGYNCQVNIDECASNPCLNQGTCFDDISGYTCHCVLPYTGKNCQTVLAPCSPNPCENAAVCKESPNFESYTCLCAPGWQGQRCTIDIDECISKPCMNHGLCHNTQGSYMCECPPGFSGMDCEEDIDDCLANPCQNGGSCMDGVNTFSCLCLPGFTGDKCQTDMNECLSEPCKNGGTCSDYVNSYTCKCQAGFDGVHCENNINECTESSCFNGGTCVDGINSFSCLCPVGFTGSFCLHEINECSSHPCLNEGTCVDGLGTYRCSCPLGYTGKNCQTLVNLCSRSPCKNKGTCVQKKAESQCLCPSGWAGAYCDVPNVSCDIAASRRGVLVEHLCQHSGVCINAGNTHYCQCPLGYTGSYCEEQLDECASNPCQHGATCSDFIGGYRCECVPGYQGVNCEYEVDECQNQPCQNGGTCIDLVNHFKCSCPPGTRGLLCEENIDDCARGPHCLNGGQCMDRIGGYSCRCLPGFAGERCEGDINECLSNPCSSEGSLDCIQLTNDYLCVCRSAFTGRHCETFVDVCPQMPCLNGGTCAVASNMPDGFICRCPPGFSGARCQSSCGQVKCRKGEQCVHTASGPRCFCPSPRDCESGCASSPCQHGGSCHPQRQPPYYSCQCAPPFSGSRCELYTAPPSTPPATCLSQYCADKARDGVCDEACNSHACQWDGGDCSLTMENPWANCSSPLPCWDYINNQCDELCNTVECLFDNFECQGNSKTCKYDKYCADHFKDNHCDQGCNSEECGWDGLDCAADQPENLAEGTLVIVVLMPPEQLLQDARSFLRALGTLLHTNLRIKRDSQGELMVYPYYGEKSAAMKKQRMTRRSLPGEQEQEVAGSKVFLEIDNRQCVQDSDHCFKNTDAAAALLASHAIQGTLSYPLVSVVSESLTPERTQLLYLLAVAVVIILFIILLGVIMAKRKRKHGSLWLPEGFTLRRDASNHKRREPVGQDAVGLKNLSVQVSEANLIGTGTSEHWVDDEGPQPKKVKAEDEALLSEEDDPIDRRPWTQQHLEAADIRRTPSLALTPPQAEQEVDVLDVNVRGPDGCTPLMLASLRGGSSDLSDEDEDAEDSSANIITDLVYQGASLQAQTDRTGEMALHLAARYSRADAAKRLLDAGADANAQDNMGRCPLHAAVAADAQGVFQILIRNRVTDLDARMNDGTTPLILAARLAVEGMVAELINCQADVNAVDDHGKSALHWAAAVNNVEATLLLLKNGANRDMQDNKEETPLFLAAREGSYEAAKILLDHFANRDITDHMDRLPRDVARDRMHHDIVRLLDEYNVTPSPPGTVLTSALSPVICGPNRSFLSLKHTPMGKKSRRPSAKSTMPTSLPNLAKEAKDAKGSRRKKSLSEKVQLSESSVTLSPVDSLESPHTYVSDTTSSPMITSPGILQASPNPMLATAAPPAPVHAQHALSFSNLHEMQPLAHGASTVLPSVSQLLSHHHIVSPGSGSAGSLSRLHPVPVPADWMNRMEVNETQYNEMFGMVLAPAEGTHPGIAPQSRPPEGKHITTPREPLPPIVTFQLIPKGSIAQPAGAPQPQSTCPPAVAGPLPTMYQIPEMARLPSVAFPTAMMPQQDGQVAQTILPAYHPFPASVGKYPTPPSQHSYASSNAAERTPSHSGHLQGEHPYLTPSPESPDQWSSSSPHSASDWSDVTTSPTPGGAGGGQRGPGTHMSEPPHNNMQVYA
Chain of Pro-neuregulin-1, membrane-bound isoform (Homo sapiens) (Q02297 whole entry, looked up, the tested form may be a part, canonical isoform): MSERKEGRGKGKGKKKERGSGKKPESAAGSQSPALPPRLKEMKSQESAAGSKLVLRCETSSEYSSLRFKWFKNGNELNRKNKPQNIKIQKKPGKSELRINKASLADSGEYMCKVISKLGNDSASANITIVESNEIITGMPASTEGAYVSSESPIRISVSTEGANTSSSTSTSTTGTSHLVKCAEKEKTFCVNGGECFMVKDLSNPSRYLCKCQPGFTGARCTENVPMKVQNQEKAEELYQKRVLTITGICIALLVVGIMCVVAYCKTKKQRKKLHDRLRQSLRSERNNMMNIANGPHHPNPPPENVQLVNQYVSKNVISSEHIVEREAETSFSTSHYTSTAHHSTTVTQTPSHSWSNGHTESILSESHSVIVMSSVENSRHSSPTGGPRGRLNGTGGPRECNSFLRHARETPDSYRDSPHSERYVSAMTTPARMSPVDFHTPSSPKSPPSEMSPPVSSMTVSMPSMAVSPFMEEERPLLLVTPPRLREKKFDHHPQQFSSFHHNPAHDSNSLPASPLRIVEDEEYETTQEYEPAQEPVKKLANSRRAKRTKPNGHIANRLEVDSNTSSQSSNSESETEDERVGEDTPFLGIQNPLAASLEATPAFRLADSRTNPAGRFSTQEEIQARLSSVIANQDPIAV

| SMILES | composite z-score [1] | composite z-score [2] | composite z-score [3] | composite z-score [4] | composite z-score [5] | composite z-score [6] | composite z-score [7] | z-score [8] | composite z-score [9] | composite z-score [10] |
| --- | --- | --- | --- | --- | --- | --- | --- | --- | --- | --- |
| CCOC(=O)C1=CC[C@@H](c2ccc(OCc3ccccc3)c(OC)c2)N(S(=O)(=O)c2ccc(C)cc2)[C@H]1c1ccc(SC)cc1 | 0.152 | 0.718 | 0.162 | 1.02 | 1.54 | 0.876 | 1.11 | -0.895 (inactive) | 1.67 | 0.245 |
| COC(=O)[C@@]1(Cc2ccc(F)cc2)[C@H]2c3cc(C(=O)N4CCCC4)n(CCN4CNCC4=O)c3C[C@H]2CN1C(=O)c1ccccc1 | 0.144 | 1.56 | 0.0732 | 0.132 | 1.26 | 1.07 | 1.35 | 4.7 (inactive) | 1.26 | 0.178 |
| COCCOC(=O)N1C(=O)[C@@]2(c3cc(C#CCNC(N)=O)ccc31)[C@H](C(=O)N1CCc3cc(OC)c(OC)cc3C1)[C@H]1C(=O)O[C@H](c3ccccc3)[C@H](c3ccccc3)N1[C@@H]2c1ccccc1OCCO | -0.178 | 1.05 | -0.0908 | 0.371 | 0.749 | 0.202 | 0.869 | -0.902 (inactive) | 0.31 | -0.191 |
| C[C@]1(C(=O)NC2CC2)c2ccccc2C(=O)N(Cc2ccccc2)[C@H]1c1ccc(CO)cc1 | 0.942 | -0.729 | -0.116 | -0.796 | -0.956 | -0.145 | 0.659 | -1.69 (inactive) | -0.346 | -0.511 |
| CC(C)C(CO)N1C(=O)[C@@H]2C3C(=O)OCCC/C=C\[C@H]3OC23C=CCN(C(C)(C)C)C(=O)[C@@H]13 (stereo not given in full) | -0.0102 | -0.311 | -0.133 | -0.394 | -1.02 | -0.596 | 1.06 | -0.241 (inactive) | -0.418 | 0.0274 |
| COCCOC(=O)N1C(=O)[C@@]2(c3cc(C#CC4(O)CCCCCC4)ccc31)[C@H](c1ccc(O)cc1)N1[C@H](c3ccccc3)[C@H](c3ccccc3)OC(=O)[C@H]1[C@@H]2C(=O)NC[C@H](O)c1ccccc1 | -0.116 | 0.556 | -0.126 | 0.666 | 1.29 | 0.463 | 1.02 | 0.69 (inactive) | 0.538 | 0.176 |
| CCOC(=O)C[C@H]1[C@H](OC(=O)c2cc3ccccc3oc2=O)[C@@H](NC(=O)Cc2ccc(OC)cc2)c2cc(OCCCO)ccc2N1C(=O)c1ccc2ccccc2n1 | -0.19 | 0.648 | -0.127 | 0.403 | 0.848 | 0.35 | 0.996 | -1.07 (inactive) | 0.0814 | -0.123 |
| Cc1cc(C)cc(N2C(=O)CSC2c2cccc([N+](=O)[O-])c2)c1 (stereo not given) | -0.0703 | 0.571 | -0.0036 | 0.887 | 1.17 | 1.4 | 1.21 | 1.07 (inactive) | 0.712 | -0.0994 |
| OCCCC1=CC(c2ccc(CN3CCCC3)cc2)N(Cc2sc3ccccc3c2Cl)CC1 (stereo not given) | 1.46 | 0.41 | -0.221 | 0.828 | 0.72 | 0.65 | 1.27 | -0.475 (inactive) | 0.0562 | 0.535 |
| O=C1O[C@@H](c2ccccc2)[C@@H](c2ccccc2)N2[C@@H](c3ccc(O)cc3)[C@]3(C(=O)Nc4ccc(C#CC5=CCCCC5)cc43)[C@@H](C(=O)NC[C@H](O)c3ccccc3)[C@H]12 | 0.135 | 1.76 | -0.0181 | 0.508 | 1.52 | 1.2 | 1.35 | 0.754 (inactive) | 0.398 | 0.251 |
| COCCCNC(=O)[C@@]1(Cc2ccccc2N=[N+]=[N-])N=C(c2ccc(OCCCO)cc2)O[C@H]1c1ccccc1 | 0.6 | 2.55 | 0.153 | 0.904 | 0.629 | 1.38 | 1.17 | -1.98 (inactive) | 0.404 | 0.212 |
| Cc1ccc(S[C@]2(C(=O)NCCCN(C)C)CC(=O)N(C3CCCCC3)[C@@H]2c2ccc(CO)cc2)cc1 | 0.655 | -1.19 | -0.0885 | -0.418 | -0.503 | 1.43 | 0.98 | -0.404 (inactive) | -0.249 | -0.132 |
| C=CCC(OC(C)=O)[C@@H]1[C@@H](N(Cc2ccc(-c3cccc(C(F)(F)F)c3)o2)C(=O)c2ccc(C)cc2)c2cc(OCCCO)ccc2N1C(=O)c1ccc2ccccc2c1 (stereo not given in full) | -0.302 | 0.462 | 0.0002 | 0.298 | -0.204 | -0.0678 | 0.273 | 0.0925 (inactive) | 0.0494 | 0.0749 |
| CC(C)C[C@@H]1NC(=O)[C@@H]2C[C@H](C(=O)NCCCCCN)[C@H](c3ccc(O)cc3)N2C1=O | 0.347 | 0.174 | -0.0909 | 0.335 | 0.727 | 1.26 | 1.3 | -0.375 (inactive) | 0.371 | 0.0854 |
| CCOC(=O)c1ccc(NC(=O)O[C@H]2[C@H](OC(=O)Nc3ccc4c(c3)OCO4)[C@H](OC(=O)Nc3ccc4c(c3)OCO4)[C@@H](OC)O[C@@H]2CO)cc1 | 0.237 | 0.807 | 0.129 | 1.14 | 1.59 | 0.898 | 1.3 | 1.08 (inactive) | 0.792 | 0.28 |
| COCCOC(=O)N1C(=O)[C@@]2(c3cc(C#CC4=CCCCC4)ccc31)[C@H](c1ccc(OCCO)cc1)N1[C@H](c3ccccc3)[C@H](c3ccccc3)OC(=O)[C@H]1[C@@H]2C(=O)N1CCN(c2ncccn2)CC1 | 0.0516 | 0.504 | 0.0664 | 0.874 | 1.31 | 0.521 | 1.05 | -0.64 (inactive) | 0.59 | 0.0053 |
| OCC1CC(c2ccccc2)=NO1 (stereo not given) | -0.315 | 0.239 | -0.0242 | 0.202 | -0.244 | -0.584 | -0.164 | 0.557 (inactive) | 0.127 | 0.235 |
| COCCOC(=O)N1C(=O)[C@@]2(c3cc(C#Cc4ccc(OC)cc4)ccc31)[C@H](c1ccccc1OCCO)N1[C@H](c3ccccc3)[C@H](c3ccccc3)OC(=O)[C@H]1[C@@H]2C(=O)N1CCCCCCC1 | 3.55 | 1.2 | 0.903 | 0.573 | 1.3 | 1.7 | 0.961 | -0.633 (inactive) | 3.39 | 1.47 |
| [N-]=[N+]=NCc1ccccc1C[C@]1(C(N)=O)N=C(c2ccc(OCCCO)cc2)O[C@H]1c1ccccc1 | 0.124 | 0.514 | -0.0129 | 0.726 | 0.639 | 1.89 | 1.14 | -3.9 (inactive) | 1.56 | -0.201 |
| COc1cc2c(cc1OC)CN(C(=O)[C@@H]1[C@H]3C(=O)O[C@H](c4ccccc4)[C@H](c4ccccc4)N3[C@H](c3ccc(OCCO)cc3)[C@@]13C(=O)Nc1ccc(C#CC4(O)CCCCCC4)cc13)CC2 | -0.543 | 0.416 | 0.0246 | 1.15 | 1.14 | 1.67 | 1.15 | -0.921 (inactive) | 0.528 | -0.6 |
| COC(=O)c1c2oc(c1C(=O)OC)C(=O)N(C)Cc1cn(nn1)C[C@H](Cc1ccccc1)NC(=O)N[C@H](CO)CC2 | -0.239 | -0.705 | -0.174 | -0.248 | -0.867 | -0.638 | -0.717 | -0.161 (inactive) | -0.276 | 0.0854 |
| COC(=O)[C@@]1(Cc2ccccc2N=[N+]=[N-])N=C(c2ccc(OCCCO)cc2)O[C@H]1c1ccccc1N=[N+]=[N-] | 0.663 | 0.192 | 0.0131 | -0.0009 | 0.648 | 0.859 | 1.27 | -0.492 (inactive) | 0.214 | -0.0123 |
